# From the supplement of paper PMC10849652
# Targets with a hit are over-represented here; the source holds about 8,800 in all. About 0.5% of all pairs of compound and target were hits. Unmarked numbers belong to inactive results.
# What was measured:
# Assay in all cases: log2 fold change, soluble protein after heating vs DMSO (PISA); higher = thermal stabilisation; K562 lysate, 10 uM; active = over 0.2 and 3.5 SD of the protein, either way, in both replicates (recomputed)
# vemurafenib = compound: CCCS(=O)(=O)Nc1ccc(F)c(C(=O)c2c[nH]c3ncc(-c4ccc(Cl)cc4)cc23)c1F [vemurafenib]
# Method in brief: (§1)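 A 30 min treatment with 10 μM compound was applied to crude K562 extract at 1 mg/mL protein in PBS pH 7.4 with 1 mM MgCl2. Heating for 3 min spanned 48°C-58°C, after which aliquots were pooled, adjusted to 0.5% NP-40 at 4°C and spun at 21,000xg for 90 min. TMTpro 16plex LC-MS/MS of the supernatant, with channel sums equalised, gave values recorded as log-two fold change in thermal stability against solvent controls, from duplicates.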
# [1] = compound: CC[C@@H]1C(=O)N(C)c2cnc(Nc3ccc(C(=O)NC4CCN(C)CC4)cc3OC)nc2N1C1CCCC1
# Method in brief: as §1
# [2] = compound: CCn1c(C(=O)N(C2CC2)C2CC2)cc2c3c(ncn3C)c(Nc3cc(C)n(C)n3)nc21
# Method in brief: as §1
# saracatinib = compound: CN1CCN(CCOc2cc(OC3CCOCC3)c3c(Nc4c(Cl)ccc5c4OCO5)ncnc3c2)CC1 [saracatinib]
# Method in brief: as §1
# sotrastaurin = compound: CN1CCN(c2nc(C3=C(c4c[nH]c5ccccc45)C(=O)NC3=O)c3ccccc3n2)CC1 [sotrastaurin]
# Method in brief: as §1
# Tubastatin A = compound: CN1CCc2c(c3ccccc3n2Cc2ccc(C(=O)NO)cc2)C1 [Tubastatin A]
# Method in brief: as §1
# [3] = compound: CNC(=O)C1=CC=CC=C1NC2=NC(=NC=C2Cl)NC3=C(C=C(C=C3)N4CCOCC4)OC
# Method in brief: as §1
# defactinib = compound: CNC(=O)c1ccc(Nc2ncc(C(F)(F)F)c(NCc3nccnc3N(C)S(C)(=O)=O)n2)cc1 [defactinib]
# Method in brief: as §1
# [4] = compound: CNc1nc(-c2ccc3c(N)n[nH]c3c2)cc(N2C[C@@H](C(=O)NC3CCCCC3)CC[C@H]2C)n1
# Method in brief: as §1
# encorafenib = compound: COC(=O)N[C@@H](C)CNc1nccc(-c2cn(C(C)C)nc2-c2cc(Cl)cc(NS(C)(=O)=O)c2F)n1 [encorafenib]
# Method in brief: as §1
# [5] = compound: COC(=O)[C@H](CCSC)NC(=O)C1=C(C=C(C=C1)NC[C@H](CS)N)C2=CC=CC=C2
# Method in brief: as §1
# [6] = compound: CCCS(=O)(=O)Nc1ccc(F)c(C(=O)c2c[nH]c3ncc(Cl)cc23)c1F
# Method in brief: as §1
# volasertib = compound: CC[C@@H]1C(=O)N(C)c2cnc(Nc3ccc(C(=O)N[C@H]4CC[C@H](N5CCN(CC6CC6)CC5)CC4)cc3OC)nc2N1C(C)C [volasertib]
# Method in brief: as §1
# [7] = compound: CCn1cc(-c2ccnc3[nH]c(-c4cccc(CN(C)C)c4)cc23)c(-c2ccc(NC(=O)N(C)C)cc2)n1
# Method in brief: as §1
# [8] = compound: CN1CCC(CNc2ccc3ncc(-c4cccc(OC(F)(F)F)c4)n3n2)CC1
# Method in brief: as §1
# alvocidib = compound: CN1CC[C@H](c2c(O)cc(O)c3c(=O)cc(-c4ccccc4Cl)oc23)[C@H](O)C1 [alvocidib]
# Method in brief: as §1
# alisertib = compound: COc1cc(Nc2ncc3c(n2)-c2ccc(Cl)cc2C(c2c(F)cccc2OC)=NC3)ccc1C(=O)O [alisertib]
# Method in brief: as §1
# [9] = compound: COc1cc2nc(-c3cc(F)ccc3O)nc(N[C@@H]3CNC[C@H]3C(C)(C)O)c2cc1OC
# Method in brief: as §1
# gefitinib = compound: COc1cc2ncnc(Nc3ccc(F)c(Cl)c3)c2cc1OCCCN1CCOCC1 [gefitinib]
# Method in brief: as §1
# Sequence of UniProt Q96E14 (Q96E14 whole entry, looked up): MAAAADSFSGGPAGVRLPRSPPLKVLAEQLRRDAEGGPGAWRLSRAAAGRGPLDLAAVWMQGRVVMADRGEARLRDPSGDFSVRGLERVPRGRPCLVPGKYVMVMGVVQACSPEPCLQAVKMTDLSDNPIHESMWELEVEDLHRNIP
# Sequence of UniProt Q9BWG6 (Q9BWG6 whole entry, looked up): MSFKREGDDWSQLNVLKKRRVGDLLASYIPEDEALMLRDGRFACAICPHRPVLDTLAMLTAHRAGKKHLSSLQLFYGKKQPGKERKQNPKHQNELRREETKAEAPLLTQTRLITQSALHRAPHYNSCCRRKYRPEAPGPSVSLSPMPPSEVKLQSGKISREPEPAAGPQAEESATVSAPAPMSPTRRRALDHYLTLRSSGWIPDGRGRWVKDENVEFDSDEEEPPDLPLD
# Sequence of UniProt O15027 (O15027 whole entry, looked up): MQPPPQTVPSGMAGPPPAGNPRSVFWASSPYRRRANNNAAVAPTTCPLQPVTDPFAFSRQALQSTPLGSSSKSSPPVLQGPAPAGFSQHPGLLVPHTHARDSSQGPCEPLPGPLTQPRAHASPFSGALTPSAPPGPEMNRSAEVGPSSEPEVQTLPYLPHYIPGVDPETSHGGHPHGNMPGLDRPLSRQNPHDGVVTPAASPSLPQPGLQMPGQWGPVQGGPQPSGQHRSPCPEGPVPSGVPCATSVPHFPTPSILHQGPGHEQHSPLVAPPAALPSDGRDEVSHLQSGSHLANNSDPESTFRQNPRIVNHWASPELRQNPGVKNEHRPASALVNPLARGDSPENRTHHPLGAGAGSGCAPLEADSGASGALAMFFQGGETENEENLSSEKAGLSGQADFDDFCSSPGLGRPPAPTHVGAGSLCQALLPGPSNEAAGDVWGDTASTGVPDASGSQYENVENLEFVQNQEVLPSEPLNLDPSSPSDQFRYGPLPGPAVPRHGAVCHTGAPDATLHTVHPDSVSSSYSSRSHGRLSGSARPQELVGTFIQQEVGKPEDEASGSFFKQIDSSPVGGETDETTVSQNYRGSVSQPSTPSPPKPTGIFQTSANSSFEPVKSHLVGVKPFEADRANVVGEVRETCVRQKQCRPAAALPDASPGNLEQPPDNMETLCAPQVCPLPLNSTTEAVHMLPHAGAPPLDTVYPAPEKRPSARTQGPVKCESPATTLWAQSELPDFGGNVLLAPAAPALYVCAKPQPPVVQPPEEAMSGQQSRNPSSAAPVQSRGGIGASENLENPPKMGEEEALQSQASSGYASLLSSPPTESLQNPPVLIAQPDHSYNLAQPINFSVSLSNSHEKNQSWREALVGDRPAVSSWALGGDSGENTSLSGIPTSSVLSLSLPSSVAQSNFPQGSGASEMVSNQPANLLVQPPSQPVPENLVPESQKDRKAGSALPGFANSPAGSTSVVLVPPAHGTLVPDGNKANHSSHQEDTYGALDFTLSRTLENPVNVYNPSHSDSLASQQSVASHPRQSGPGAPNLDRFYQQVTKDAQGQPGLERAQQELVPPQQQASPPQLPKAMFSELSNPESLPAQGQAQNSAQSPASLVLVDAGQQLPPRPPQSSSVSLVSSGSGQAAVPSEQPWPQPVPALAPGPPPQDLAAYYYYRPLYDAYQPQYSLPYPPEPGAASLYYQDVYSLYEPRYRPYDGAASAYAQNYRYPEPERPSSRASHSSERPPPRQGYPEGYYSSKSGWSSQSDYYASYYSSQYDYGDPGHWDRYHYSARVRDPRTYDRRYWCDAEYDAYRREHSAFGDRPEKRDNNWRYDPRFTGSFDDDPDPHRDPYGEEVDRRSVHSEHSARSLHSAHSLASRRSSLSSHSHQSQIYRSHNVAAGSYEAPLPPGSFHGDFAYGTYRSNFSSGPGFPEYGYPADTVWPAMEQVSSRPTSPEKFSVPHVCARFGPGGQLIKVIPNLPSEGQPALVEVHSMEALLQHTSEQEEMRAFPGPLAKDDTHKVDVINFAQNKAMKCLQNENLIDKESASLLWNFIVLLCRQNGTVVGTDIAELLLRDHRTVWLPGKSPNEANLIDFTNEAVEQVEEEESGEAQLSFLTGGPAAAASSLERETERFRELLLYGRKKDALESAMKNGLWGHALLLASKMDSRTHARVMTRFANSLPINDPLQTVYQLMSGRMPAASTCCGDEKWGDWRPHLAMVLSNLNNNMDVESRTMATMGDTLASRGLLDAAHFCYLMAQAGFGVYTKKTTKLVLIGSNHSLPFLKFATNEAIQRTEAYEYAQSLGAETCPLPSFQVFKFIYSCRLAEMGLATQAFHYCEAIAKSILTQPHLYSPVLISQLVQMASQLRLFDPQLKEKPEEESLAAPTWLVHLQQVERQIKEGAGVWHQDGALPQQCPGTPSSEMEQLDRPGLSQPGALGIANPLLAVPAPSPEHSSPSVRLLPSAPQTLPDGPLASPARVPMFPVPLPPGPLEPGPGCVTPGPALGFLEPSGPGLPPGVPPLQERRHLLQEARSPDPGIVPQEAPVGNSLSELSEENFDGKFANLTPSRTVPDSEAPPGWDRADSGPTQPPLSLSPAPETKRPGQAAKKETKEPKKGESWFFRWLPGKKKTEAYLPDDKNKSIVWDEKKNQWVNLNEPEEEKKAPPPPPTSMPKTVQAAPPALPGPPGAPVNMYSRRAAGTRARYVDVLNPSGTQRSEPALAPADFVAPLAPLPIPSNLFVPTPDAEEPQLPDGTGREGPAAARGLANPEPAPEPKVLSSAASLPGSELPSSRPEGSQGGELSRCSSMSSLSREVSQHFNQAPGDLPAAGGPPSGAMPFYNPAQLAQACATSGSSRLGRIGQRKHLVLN
target,measurement,setting,value
RMI2 (UniProt Q96E14),log2 fold change,vemurafenib,0.239
same,log2 fold change,[1],-0.109
same,log2 fold change,[2],-0.007
same,log2 fold change,saracatinib,-0.008
same,log2 fold change,sotrastaurin,-0.01
same,log2 fold change,Tubastatin A,-0.146
same,log2 fold change,[3],-0.074
same,log2 fold change,defactinib,0.265
same,log2 fold change,[4],0.007
same,log2 fold change,encorafenib,-0.054
same,log2 fold change,[5],-0.021
SCNM1 (UniProt Q9BWG6),log2 fold change,[6],0.012
same,log2 fold change,[1],0.122
same,log2 fold change,volasertib,0.372 (active)
same,log2 fold change,[2],0.099
same,log2 fold change,[7],-0.033
same,log2 fold change,[8],-0.005
same,log2 fold change,saracatinib,-0.092
same,log2 fold change,sotrastaurin,-0.023
same,log2 fold change,alvocidib,-0.005
same,log2 fold change,Tubastatin A,0.035
same,log2 fold change,[3],0.117
same,log2 fold change,[4],0.127
same,log2 fold change,encorafenib,0.115
same,log2 fold change,[5],-0.311
same,log2 fold change,alisertib,0.035
same,log2 fold change,[9],0.15
same,log2 fold change,gefitinib,0.114
RBBP7 (UniProt C9J7L0),log2 fold change,alisertib,0.089
same,log2 fold change,gefitinib,-0.058
SEC16A isoform 2 (UniProt O15027),log2 fold change,[2],-0.204
same,log2 fold change,Tubastatin A,0.023
